# Assay results from PubChem BioAssay (NCI).
# “And” between values parts separate entries of the source, which are not always exact repeats. Identical values can stand only once. About 83,000 compounds went through this panel and 20% of them were active in at least one assay; those are over-represented in the sample as a whole.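 Activity criterion: percent growth below 10, measured after cells in 96-well plates were exposed to a single compound concentration for 48 hours.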 The source made the active and inactive calls.
# Experiments:
# Experiment in all cases: NCI-60 one-dose screen, 48 h (100 = growth as untreated, 0 = no growth, -100 = all killed)
# UACC-62 melanoma = settings: 10 µM unless noted
# TK-10 renal = settings: 10 µM unless noted
# MCF7 breast = settings: 10 µM unless noted
# NCI-H226 lung = settings: 10 µM unless noted
# NCI-H460 lung = settings: 10 µM unless noted
# HOP-92 NSCLC = settings: 10 µM unless noted
# NCI-H522 lung = settings: 10 µM unless noted
# A549/ATCC NSCLC = settings: 10 µM unless noted
# 786-0 renal = settings: 10 µM unless noted
# COLO 205 colon = settings: 10 µM
# DU-145 prostate = settings: 10 µM unless noted
# K-562 leukemia = settings: 10 µM unless noted
# MALME-3M melanoma = settings: 10 µM unless noted
# MDA-MB-231 breast = settings: 10 µM unless noted
# RXF 393 renal = settings: 10 µM unless noted
# SF-268 CNS = settings: 10 µM unless noted
# SF-295 CNS = settings: 10 µM unless noted
# SF-539 CNS = settings: 10 µM unless noted
# UACC-257 melanoma = settings: 10 µM unless noted
# M14 melanoma = settings: 10 µM unless noted
# HCT-15 colon = settings: 10 µM
# HT29 colon = settings: 10 µM unless noted
# SNB-75 CNS = settings: 10 µM unless noted
# SNB-19 CNS = settings: 10 µM unless noted
# PC-3 prostate = settings: 10 µM unless noted
# SK-MEL-5 melanoma = settings: 10 µM unless noted
# LOX IMVI melanoma = settings: 10 µM unless noted
# SK-MEL-28 melanoma = settings: 10 µM unless noted
# SK-MEL-2 melanoma = settings: 10 µM unless noted
# UO-31 renal = settings: 10 µM unless noted
# ACHN renal = settings: 10 µM unless noted
# CAKI-1 renal = settings: 10 µM unless noted
# A498 renal = settings: 10 µM unless noted
# HL-60(TB) leukemia = settings: 10 µM unless noted
# CCRF-CEM leukemia = settings: 10 µM unless noted
# MOLT-4 leukemia = settings: 10 µM
# SR leukemia = settings: 10 µM
# RPMI-8226 leukemia = settings: 10 µM unless noted
# OVCAR-8 ovarian = settings: 10 µM unless noted
# OVCAR-5 ovarian = settings: 10 µM unless noted
# OVCAR-4 ovarian = settings: 10 µM unless noted
# SK-OV-3 ovarian = settings: 10 µM unless noted
# IGROV1 ovarian = settings: 10 µM
# OVCAR-3 ovarian = settings: 10 µM unless noted
# HS 578T breast = settings: 10 µM unless noted
# NCI/ADR-RES ovarian = settings: 10 µM unless noted
# T-47D breast = settings: 10 µM unless noted
# BT-549 breast = settings: 10 µM
# MDA-MB-435 melanoma = settings: 10 µM unless noted
# SW-620 colon = settings: 10 µM unless noted
# HCT-116 colon = settings: 10 µM unless noted
# HCC-2998 colon = settings: 10 µM unless noted
# KM12 colon = settings: 10 µM unless noted
smiles,measurement,setting,value
CCOC(=O)C1C(c2ccccc2)C2(C#N)C(=N)OC1(C)C2(C#N)C#N (stereo not given),growth,UACC-62 melanoma,-70.2% [100 µM] (active) and -92.1% [100 µM] (active)
same,growth,TK-10 renal,-32.2% [100 µM] (active) and -95.8% [100 µM] (active)
same,growth,MCF7 breast,-22.3% [100 µM] (active) and -82.1% [100 µM] (active)
CCC[CH2][Sn]1([CH2]CCC)[O]C(=O)c2cccc([N+](=O)[O-])c2C(=O)[O]1,growth,NCI-H226 lung,-83.1% (active)
same,growth,NCI-H460 lung,-5.56% (active)
same,growth,HOP-92 NSCLC,-91.7% (active)
same,growth,NCI-H522 lung,-94.8% (active)
same,growth,A549/ATCC NSCLC,42.4% (inactive)
same,growth,786-0 renal,-97.3% (active)
same,growth,COLO 205 colon,-97.1% (active)
same,growth,DU-145 prostate,-96.7% (active)
same,growth,K-562 leukemia,-12.3% (active)
same,growth,MALME-3M melanoma,-88.4% (active)
same,growth,MDA-MB-231 breast,-89.1% (active)
same,growth,RXF 393 renal,-95.2% (active)
same,growth,SF-268 CNS,-90.1% (active)
same,growth,SF-295 CNS,-36.9% (active)
same,growth,SF-539 CNS,-99.5% (active)
same,growth,UACC-257 melanoma,-94.1% (active)
same,growth,M14 melanoma,-89.2% (active)
same,growth,HCT-15 colon,-85.5% (active)
same,growth,HT29 colon,-75% (active)
same,growth,SNB-75 CNS,-82.3% (active)
same,growth,SNB-19 CNS,-92.8% (active)
same,growth,PC-3 prostate,-67.5% (active)
same,growth,SK-MEL-5 melanoma,-89.8% (active)
same,growth,UACC-62 melanoma,-88.3% (active)
same,growth,LOX IMVI melanoma,-72% (active)
same,growth,SK-MEL-28 melanoma,-93.3% (active)
same,growth,SK-MEL-2 melanoma,-92% (active)
same,growth,UO-31 renal,-100% (active)
same,growth,TK-10 renal,-95.7% (active)
same,growth,ACHN renal,-100% (active)
same,growth,CAKI-1 renal,-93.4% (active)
same,growth,A498 renal,-94.5% (active)
same,growth,HL-60(TB) leukemia,-48.2% (active)
same,growth,CCRF-CEM leukemia,-47.7% (active)
same,growth,MOLT-4 leukemia,-24.4% (active)
same,growth,SR leukemia,-31.6% (active)
same,growth,RPMI-8226 leukemia,-40.5% (active)
same,growth,OVCAR-8 ovarian,-93.1% (active)
same,growth,OVCAR-5 ovarian,-95.6% (active)
same,growth,OVCAR-4 ovarian,-91.6% (active)
same,growth,SK-OV-3 ovarian,12.2% (inactive)
same,growth,IGROV1 ovarian,-76% (active)
same,growth,OVCAR-3 ovarian,-99.3% (active)
same,growth,HS 578T breast,-11.6% (active)
same,growth,NCI/ADR-RES ovarian,-54.4% (active)
same,growth,T-47D breast,-76.3% (active)
same,growth,BT-549 breast,-99.6% (active)
same,growth,MDA-MB-435 melanoma,-99.2% (active)
same,growth,SW-620 colon,-54.6% (active)
same,growth,MCF7 breast,-99% (active)
same,growth,HCT-116 colon,-100% (active)
same,growth,HCC-2998 colon,-84.7% (active)
same,growth,KM12 colon,-83.9% (active)
O=C1NC(=O)C(CCC(=O)c2cccc3ccccc23)C(=O)N1,growth,UACC-62 melanoma,77.1% [100 µM] (inactive) and 44.6% [100 µM] (inactive)
same,growth,TK-10 renal,106% [100 µM] (inactive) and 8.08% [100 µM] (active)
same,growth,MCF7 breast,91% [100 µM] (inactive) and 51.9% [100 µM] (inactive)
Cc1nc2ccccc2c(/C=C/c2ccccc2)c1C(=O)/C=C/c1ccc(C(F)(F)F)cc1,growth,HL-60(TB) leukemia,-26.9% (active)
